Results filed as inconclusive are left out. Where a call stands in place of a potency, no number is given. The source made the active and inactive calls. Calls follow the shape of the dose curve; as a rule, active = well fitted curve in the direction sought with a large enough effect; inconclusive = small, poorly fitted or top-dose-only effect, or another doubt; inactive = no such curve, though single readings can be large; an effect the other way counts as inactive or inconclusive.
Assays:
[1] = S16 Schwann cell PMP22 intronic element firefly luciferase assay (AID 624032); settings: S16 rat Schwann cells, PMP22 element FLuc, 24 h; series mostly up to 25.7 µM; also: nearly all actives have a fitted effect of over 30% in size
Procedure, shortened: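 Luciferase reporter of PMP22 intronic-element expression in stably transfected S16 rat Schwann cells, read by ONE-Glo luminescence after 24 h compound exposure at 37 C. Activity scaled between DMSO (0%) and positive-control PTC124; concentration-effect curves quality-classified.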

3D7 = test: qHTS profiling for inhibitors of Plasmodium falciparum proliferation (AID 504749); also: nearly all actives have a fitted effect of over 60% in size; settings: P. falciparum in erythrocytes, SYBR Green DNA, 72 h; series mostly up to 12.8 µM
Procedure, shortened: (§1)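 Three-day growth assay of blood-stage parasites in erythrocytes (0.3% parasitemia, 2.5% hematocrit) at 37 C, 5% CO2, quantified by SYBR Green DNA staining after overnight detergent lysis.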

AS120 = test: as above; settings: P. falciparum in erythrocytes, SYBR Green DNA, 72 h; series mostly up to 12.8 µM
Procedure, shortened: as §1

ATS189 = test: as above; settings: P. falciparum in erythrocytes, SYBR Green DNA, 72 h; series mostly up to 12.8 µM
Procedure, shortened: as §1

ATS95 = test: as above; settings: P. falciparum in erythrocytes, SYBR Green DNA, 72 h; series mostly up to 12.8 µM
Procedure, shortened: as §1

CP192 = test: as above; settings: P. falciparum in erythrocytes, SYBR Green DNA, 72 h; series mostly up to 12.8 µM
Procedure, shortened: as §1

CP217 = test: as above; settings: P. falciparum in erythrocytes, SYBR Green DNA, 72 h; series mostly up to 12.8 µM
Procedure, shortened: as §1

CP238 = test: as above; settings: P. falciparum in erythrocytes, SYBR Green DNA, 72 h; series mostly up to 12.8 µM
Procedure, shortened: as §1

CP247 = test: as above; settings: P. falciparum in erythrocytes, SYBR Green DNA, 72 h; series mostly up to 12.8 µM
Procedure, shortened: as §1

CP256 = test: as above; settings: P. falciparum in erythrocytes, SYBR Green DNA, 72 h; series mostly up to 12.8 µM
Procedure, shortened: as §1

CP262 = test: as above; settings: P. falciparum in erythrocytes, SYBR Green DNA, 72 h; series mostly up to 12.8 µM
Procedure, shortened: as §1

CP268 = test: as above; settings: P. falciparum in erythrocytes, SYBR Green DNA, 72 h; series mostly up to 12.8 µM
Procedure, shortened: as §1

CP325 = test: as above; settings: P. falciparum in erythrocytes, SYBR Green DNA, 72 h; series mostly up to 12.8 µM
Procedure, shortened: as §1

Dd2 = test: as above; settings: P. falciparum in erythrocytes, SYBR Green DNA, 72 h; series mostly up to 12.8 µM
Procedure, shortened: as §1

N140 = test: as above; settings: P. falciparum in erythrocytes, SYBR Green DNA, 72 h; series mostly up to 12.8 µM
Procedure, shortened: as §1

PC15 = test: as above; settings: P. falciparum in erythrocytes, SYBR Green DNA, 72 h; series mostly up to 12.8 µM
Procedure, shortened: as §1

PC49 = test: as above; settings: P. falciparum in erythrocytes, SYBR Green DNA, 72 h; series mostly up to 12.8 µM
Procedure, shortened: as §1

TAB109 = test: as above; settings: P. falciparum in erythrocytes, SYBR Green DNA, 72 h; series mostly up to 12.8 µM
Procedure, shortened: as §1

TAB113 = test: as above; settings: P. falciparum in erythrocytes, SYBR Green DNA, 72 h; series mostly up to 12.8 µM
Procedure, shortened: as §1

CP305 = test: as above; settings: P. falciparum in erythrocytes, SYBR Green DNA, 72 h; series mostly up to 12.8 µM
Procedure, shortened: as §1
Potency is read from the fitted curve at half-maximal effect.

SMILES | Potency [1] | Potency (3D7) | Potency (AS120) | Potency (ATS189) | Potency (ATS95) | Potency (CP192) | Potency (CP217) | Potency (CP238) | Potency (CP247) | Potency (CP256) | Potency (CP262) | Potency (CP268) | Potency (CP325) | Potency (Dd2) | Potency (N140) | Potency (PC15) | Potency (PC49) | Potency (TAB109) | Potency (TAB113) | Potency (CP305)
C[N+]12CCC(CC1)[C@@H](OC(=O)C(O)(c1ccccc1)c1ccccc1)C2 | inactive | inactive | inactive | inactive | inactive | inactive | inactive | inactive | inactive | inactive | inactive | inactive | inactive | inactive | inactive | inactive | inactive | inactive | inactive | –
C[C@H](N[C@@H](C)COc1ccccc1)[C@H](O)c1ccc(O)cc1 | 1.55 µM (active) | inactive | inactive | inactive | inactive | inactive | inactive | inactive | inactive | inactive | inactive | inactive | inactive | – | inactive | inactive | inactive | inactive | inactive | inactive
CC(C)(C)NC[C@H](O)COc1cccc2c1CCC(=O)N2 | – | inactive | inactive | inactive | inactive | inactive | inactive | inactive | inactive | inactive | inactive | inactive | inactive | inactive | inactive | inactive | inactive | inactive | inactive | inactive
NS(=O)(=O)c1cc2c(cc1Cl)N[C@@H](CC1CCCC1)NS2(=O)=O | inactive | inactive | inactive | inactive | inactive | inactive | inactive | inactive | inactive | inactive | inactive | inactive | inactive | inactive | inactive | inactive | – | inactive | inactive | inactive
C=CCN1C(=CCO)[C@H]2C[C@H]3[C@@H]1CC[C@@]31c3ccccc3N3C=C4[C@@H]5N(/C=C/2[C@H]31)c1ccccc1[C@]51CC[C@H]2[C@H]1C[C@@H]4/C(=C/CO)N2CC=C | inactive | inactive | inactive | inactive | inactive | inactive | inactive | inactive | inactive | inactive | inactive | inactive | inactive | inactive | inactive | inactive | inactive | inactive | inactive | inactive
O=C1O[C@H](CN2CCOCC2)CN1/N=C\c1ccc([N+](=O)[O-])o1 | inactive | – | – | inactive | inactive | inactive | inactive | inactive | inactive | inactive | inactive | inactive | inactive | – | – | inactive | – | – | – | inactive
CC(=O)[C@@]1(O)CC[C@H]2[C@H]3C[C@@H](C)C4=CC(=O)C=C[C@]4(C)[C@@]3(F)[C@@H](O)C[C@]21C | inactive | inactive | inactive | inactive | inactive | inactive | inactive | inactive | – | inactive | inactive | inactive | inactive | inactive | inactive | inactive | inactive | inactive | inactive | inactive
C#C[C@@]1(O)CC[C@@H]2[C@@H]3CCC4=C(CCC(=O)C4)[C@H]3CC[C@]21C | 3.89 µM (active) | – | – | – | – | – | – | – | – | – | – | – | – | – | – | – | – | – | – | –
CS(=O)(=O)c1ccc([C@H](O)[C@H](CO)NC(=O)C(Cl)Cl)cc1 | inactive | inactive | inactive | inactive | inactive | inactive | inactive | inactive | inactive | – | – | – | – | – | inactive | inactive | inactive | – | inactive | –
COc1ccc(C[C@@](C)(N)C(=O)O)cc1OC | – | inactive | inactive | inactive | inactive | inactive | inactive | inactive | inactive | inactive | inactive | inactive | inactive | inactive | inactive | inactive | inactive | inactive | inactive | inactive
CNC[C@H](O)c1ccc(OC(=O)C(C)(C)C)c(OC(=O)C(C)(C)C)c1 | – | inactive | inactive | inactive | inactive | inactive | inactive | inactive | inactive | 10 µM (active) | inactive | inactive | inactive | inactive | inactive | – | inactive | inactive | inactive | inactive
COc1cc(N)c(Cl)cc1C(=O)N[C@H]1CCN(CCCOc2ccc(F)cc2)C[C@H]1OC | – | – | – | – | – | inactive | – | – | – | 2.82 µM (active) | 3.61 µM (active) | inactive | – | 3.55 µM (active) | – | inactive | inactive | – | – | –
O=C(NC[C@@H](O)CO)c1c(I)c(C(=O)NC[C@@H](O)CO)c(I)c(N(CCO)C(=O)CO)c1I | inactive | inactive | inactive | inactive | inactive | inactive | inactive | inactive | inactive | inactive | inactive | inactive | inactive | inactive | inactive | inactive | inactive | inactive | inactive | inactive
CC[C@@H]1OC(=O)[C@H](C)[C@H](O[C@@H]2C[C@](C)(OC)[C@H](O)[C@H](C)O2)[C@H](C)[C@H](O[C@@H]2O[C@@H](C)C[C@@H](N(C)C)[C@@H]2O)[C@](C)(O)C[C@H](C)C(=NOCOCCOC)[C@H](C)[C@H](O)[C@]1(C)O | inactive | inactive | inactive | inactive | inactive | inactive | inactive | inactive | inactive | – | inactive | inactive | inactive | – | inactive | inactive | inactive | inactive | inactive | inactive
C[C@@]12CC[C@H]3[C@@H](CCC4=CC(=O)CC[C@]43C)[C@H]1CC[C@H]2C(=O)CO | inactive | inactive | – | inactive | inactive | inactive | inactive | inactive | – | inactive | inactive | inactive | inactive | inactive | inactive | inactive | inactive | inactive | – | inactive
C=CCOc1ccccc1OC[C@H](O)CNC(C)C | inactive | inactive | inactive | inactive | inactive | inactive | inactive | inactive | inactive | – | inactive | inactive | inactive | – | inactive | inactive | inactive | inactive | inactive | inactive
CC[N+](CC)(CC)CC[C@](O)(c1ccccc1)C1CCCCC1 | inactive | inactive | inactive | inactive | inactive | inactive | inactive | inactive | inactive | inactive | inactive | inactive | inactive | inactive | inactive | inactive | inactive | inactive | inactive | inactive
CN1C(=O)C[C@H](c2ccccc2)C1=O | inactive | inactive | – | inactive | 0.0071 µM (active) | inactive | inactive | inactive | inactive | inactive | inactive | inactive | inactive | inactive | inactive | inactive | inactive | 0.005 µM (active) | – | inactive
NC(=O)N[C@H]1NC(=O)NC1=O | inactive | – | inactive | inactive | inactive | inactive | inactive | inactive | inactive | inactive | inactive | inactive | inactive | inactive | inactive | inactive | inactive | inactive | inactive | inactive
CC(=O)OCC(=O)[C@@]1(O)CC[C@@H]2[C@H]3CCC4=CC(=O)C=C[C@]4(C)[C@]3(F)[C@@H](O)C[C@@]21C | inactive | inactive | inactive | inactive | inactive | inactive | inactive | inactive | inactive | inactive | inactive | inactive | inactive | inactive | inactive | inactive | inactive | inactive | inactive | inactive
NS(=O)(=O)c1cc2c(cc1Cl)N[C@@H](C(Cl)Cl)NS2(=O)=O | inactive | inactive | inactive | inactive | inactive | inactive | inactive | inactive | inactive | inactive | inactive | inactive | inactive | inactive | inactive | inactive | inactive | inactive | inactive | inactive
CC(=O)O[C@]1(C(C)=O)CC[C@@H]2[C@@H]3C=C(C)C4=CC(=O)CC[C@@]4(C)[C@H]3CC[C@]21C | inactive | inactive | inactive | inactive | inactive | inactive | inactive | inactive | inactive | inactive | inactive | inactive | inactive | inactive | inactive | inactive | inactive | inactive | inactive | inactive
Cc1cccc(C)c1NC(=O)[C@H](C)N | inactive | inactive | inactive | inactive | inactive | – | inactive | inactive | inactive | inactive | – | – | – | inactive | inactive | inactive | inactive | inactive | inactive | –
CO[C@H]1[C@H](O[C@H]2O[C@@H](C)[C@@H](O[C@@H]3C[C@](C)(O)[C@H](OC(=O)CC(C)C)[C@H](C)O3)[C@@H](N(C)C)[C@@H]2O)[C@@H](CC=O)C[C@@H](C)[C@@H](O)/C=C\C=C/C[C@@H](C)OC(=O)C[C@H]1OC(C)=O | inactive | inactive | – | – | – | – | – | – | – | 2 µM (active) | 2.28 µM (active) | – | – | 1.41 µM (active) | – | – | inactive | 1 µM (active) | inactive | –
CC[C@H](CO)NCCN[C@@H](CC)CO | inactive | inactive | inactive | inactive | inactive | inactive | inactive | inactive | inactive | inactive | inactive | inactive | inactive | inactive | inactive | inactive | inactive | inactive | inactive | inactive

— PubChem BioAssay (NCATS)
